{"source": "PubChem BioAssay (NCATS)", "key": {"[1]": {"experiment": "S16 Schwann cell viability assay (CellTiter-Glo assay) (AID 624031);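 further: cellular ATP luminescence as a viability measure; nearly all actives have a fitted effect of over 70% in size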", "details": "S16 rat Schwann cells viability, 24 h; series mostly up to 57.5 µM", "procedure,_shortened": "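Luminescent ATP read-out (CellTiter-Glo) after 24 h compound exposure of native S16 rat Schwann cells at 37 °C. Signals were normalized between cell-free wells and DMSO-treated cells, set as 0% activity.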"}, "[2]": {"experiment": "S16 Schwann cell PMP22 intronic element firefly luciferase assay (AID 624032); further: nearly all actives have a fitted effect of over 30% in size", "details": "S16 rat Schwann cells, PMP22 element FLuc, 24 h; series mostly up to 57.5 µM", "procedure,_shortened": "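Rat S16 Schwann cells stably carrying firefly luciferase driven by a PMP22 intronic element, in 10% FBS, treated 24 h at 37 C. ONE-Glo luminescence normalized to PTC124 control and DMSO (0%); curves classed by r2, magnitude and activity.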"}, "[3]": {"experiment": "qHTS profiling of the MIPE4 collection as inhibitors of Plasmodium falciparum (HB3) proliferation (AID 743347; call rule not given here)", "details": "P. falciparum HB3 in erythrocytes, SYBR Green DNA, 72 h; at 28.5 µM (top of the series)", "procedure,_shortened": "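Parasite DNA was quantified by SYBR Green I fluorescence (ex 485, em 535 nm) after overnight lysis in saponin/Triton buffer at room temperature. Cultures at 0.3% parasitemia and 2.5% hematocrit were first exposed to compound for 72 h at 37 C; signals were normalised to artemisinin (0.29 uM) and vehicle wells.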"}, "[4]": {"experiment": "qHTS for differential inhibitors of proliferation of Plasmodium falciparum line GB4 (AID 1816);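 further: parasite growth measured after 72 h incubation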", "details": "Potency: Plasmodium falciparum GB4 proliferation inhibition; series mostly up to 28.7 µM"}, "[5]": {"experiment": "qHTS for differential inhibitors of proliferation of Plasmodium falciparum line 3D7 (AID 1876);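 further: parasite growth measured after three days of culture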", "details": "P. falciparum 3D7 proliferation inhibition; series mostly up to 28.7 µM"}, "[6]": {"experiment": "qHTS for differential inhibitors of proliferation of Plasmodium falciparum line D10 (AID 1877);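 further: parasites grown with compound for 72 h before DNA staining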", "details": "series mostly up to 28.7 µM"}, "[7]": {"experiment": "qHTS for differential inhibitors of proliferation of Plasmodium falciparum line Dd2 (AID 1882); further: nearly all actives have a fitted effect of over 65% in size", "details": "Potency: Plasmodium falciparum Dd2 proliferation inhibition; series mostly up to 28.7 µM", "procedure,_shortened": "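RBC culture, 0.3% parasitemia / 2.5% Hct final; cpd added by pin tool in DMSO; 72 h, 37 C, 5% CO2; lysis buffer + SYBR Green I, o/n RT dark; FI 485/535; norm. to artemisinin 0.29 uM and DMSO.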"}, "[8]": {"experiment": "qHTS for differential inhibitors of proliferation of Plasmodium falciparum line HB3 (AID 1886)", "details": "Potency: Plasmodium falciparum HB3 proliferation inhibition; series mostly up to 28.7 µM"}, "[9]": {"experiment": "Validation screen for small molecules that induce DNA re-replication in MCF 10A normal breast cells (AID 463097); further: potency means the concentration at half of the fitted maximal effect; nearly all actives have a fitted effect of over 60% in size", "details": "MCF 10A cells, DNA re-replication phenotype imaging; series mostly up to 46.1 µM", "procedure,_shortened": "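MCF 10A cells exposed to compound 48 hr at 37 C, 5% CO2, then Hoechst-stained 40 min. Laser-scanning imaging of nuclear DNA content (405 nm ex, 500-530 nm em); re-replication scored as rise in nuclei with elevated fluorescence intensity.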"}, "[10]": {"target": "M-phase phosphoprotein 8 (Homo sapiens) (UniProt Q99549)", "sequence (Q99549 whole entry, looked up)": "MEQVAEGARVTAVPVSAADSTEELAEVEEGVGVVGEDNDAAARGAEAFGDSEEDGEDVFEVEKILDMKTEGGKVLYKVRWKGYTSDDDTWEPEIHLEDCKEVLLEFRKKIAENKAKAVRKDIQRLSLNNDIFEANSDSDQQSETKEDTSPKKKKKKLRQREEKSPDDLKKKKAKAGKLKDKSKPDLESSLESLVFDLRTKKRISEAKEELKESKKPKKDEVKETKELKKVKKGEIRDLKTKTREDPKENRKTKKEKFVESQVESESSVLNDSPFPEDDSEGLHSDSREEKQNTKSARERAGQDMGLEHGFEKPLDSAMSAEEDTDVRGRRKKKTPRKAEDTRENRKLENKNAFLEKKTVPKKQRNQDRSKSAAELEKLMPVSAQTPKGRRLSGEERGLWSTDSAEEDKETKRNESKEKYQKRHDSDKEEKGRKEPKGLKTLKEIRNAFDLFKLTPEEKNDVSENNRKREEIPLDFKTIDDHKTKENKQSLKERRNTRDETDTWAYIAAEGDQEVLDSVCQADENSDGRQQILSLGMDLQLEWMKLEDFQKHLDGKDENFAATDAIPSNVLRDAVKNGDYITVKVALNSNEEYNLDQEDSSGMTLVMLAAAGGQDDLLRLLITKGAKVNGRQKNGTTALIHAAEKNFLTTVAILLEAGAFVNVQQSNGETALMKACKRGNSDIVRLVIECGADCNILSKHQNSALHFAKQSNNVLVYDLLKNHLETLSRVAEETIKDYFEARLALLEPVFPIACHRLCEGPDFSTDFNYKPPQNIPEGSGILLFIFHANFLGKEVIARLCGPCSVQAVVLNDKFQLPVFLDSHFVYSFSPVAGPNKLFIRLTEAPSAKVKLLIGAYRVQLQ", "experiment": "qHTS Validation Assay for Inhibitors for MPP8 Chromodomain Interactions with Methylated Histone Tails (AID 488949); further: potency means the concentration at half of the fitted maximal effect; nearly all actives have a fitted effect of over 55% in size", "details": "AlphaScreen MPP8 binding to H3K9me3 peptide; series mostly up to 114 µM", "procedure,_shortened": "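MPP8 (50 nM) was pre-bound to 50 nM biotinylated H3(1-18)K9me3 peptide in PBS pH 7.4 with 0.01% Tween-20. Compounds were then added for 30 min at room temperature, and complex disruption was read by AlphaScreen with streptavidin donor and nickel-chelate acceptor beads.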"}, "[11]": {"target": "Voltage-gated inwardly rectifying potassium channel KCNH2 (Homo sapiens) (UniProt Q12809)", "sequence (Q12809 whole entry, looked up)": "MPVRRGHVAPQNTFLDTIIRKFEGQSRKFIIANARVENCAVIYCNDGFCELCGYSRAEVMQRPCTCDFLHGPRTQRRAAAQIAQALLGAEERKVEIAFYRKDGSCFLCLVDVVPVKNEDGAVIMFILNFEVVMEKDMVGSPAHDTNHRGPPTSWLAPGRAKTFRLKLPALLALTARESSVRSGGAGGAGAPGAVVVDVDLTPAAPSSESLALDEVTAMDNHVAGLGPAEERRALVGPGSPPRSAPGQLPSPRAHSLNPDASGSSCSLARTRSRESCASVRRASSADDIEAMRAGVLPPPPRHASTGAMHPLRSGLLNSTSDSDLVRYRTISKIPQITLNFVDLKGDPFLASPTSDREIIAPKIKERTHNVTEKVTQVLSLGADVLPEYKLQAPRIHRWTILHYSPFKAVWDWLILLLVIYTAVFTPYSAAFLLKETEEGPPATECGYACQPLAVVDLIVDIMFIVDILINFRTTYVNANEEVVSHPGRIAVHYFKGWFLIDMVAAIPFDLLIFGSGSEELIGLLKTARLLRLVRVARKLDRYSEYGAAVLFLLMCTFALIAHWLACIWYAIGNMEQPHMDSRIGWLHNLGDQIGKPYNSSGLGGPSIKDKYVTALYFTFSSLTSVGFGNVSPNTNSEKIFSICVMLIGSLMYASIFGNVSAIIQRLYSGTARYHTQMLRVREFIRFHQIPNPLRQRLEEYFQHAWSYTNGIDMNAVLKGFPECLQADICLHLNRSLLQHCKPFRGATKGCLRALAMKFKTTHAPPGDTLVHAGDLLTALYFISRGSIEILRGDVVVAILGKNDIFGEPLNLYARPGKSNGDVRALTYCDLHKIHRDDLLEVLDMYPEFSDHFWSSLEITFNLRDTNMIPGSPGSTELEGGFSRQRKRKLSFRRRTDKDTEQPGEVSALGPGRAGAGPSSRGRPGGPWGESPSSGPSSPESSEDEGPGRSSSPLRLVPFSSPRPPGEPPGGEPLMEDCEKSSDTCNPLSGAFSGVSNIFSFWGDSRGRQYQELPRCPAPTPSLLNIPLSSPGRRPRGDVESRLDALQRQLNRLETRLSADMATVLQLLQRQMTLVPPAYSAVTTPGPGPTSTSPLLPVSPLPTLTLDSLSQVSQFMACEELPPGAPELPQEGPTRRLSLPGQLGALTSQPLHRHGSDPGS", "experiment": "qHTS Assay for Small Molecule Inhibitors of the Human hERG Channel Activity (AID 588834);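 further: top concentration of the series differs between compounds; lower thallium flux fluorescence means stronger hERG block; nearly all actives have a fitted effect of over 50% in size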", "details": "U2OS BacMam hERG, FluxOR thallium flux fluorescence; series mostly up to 46.1 µM", "procedure,_shortened": "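Thallium serves as surrogate for K+ influx through BacMam-delivered hERG in U2OS cells. Compounds are added for about 10 minutes after dye loading; stimulation buffer then starts flux, monitored kinetically on FDSS.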"}, "[12]": {"target": "Pyruvate kinase PKM (Homo sapiens) (UniProt P14618)", "sequence (P14618 whole entry, looked up)": "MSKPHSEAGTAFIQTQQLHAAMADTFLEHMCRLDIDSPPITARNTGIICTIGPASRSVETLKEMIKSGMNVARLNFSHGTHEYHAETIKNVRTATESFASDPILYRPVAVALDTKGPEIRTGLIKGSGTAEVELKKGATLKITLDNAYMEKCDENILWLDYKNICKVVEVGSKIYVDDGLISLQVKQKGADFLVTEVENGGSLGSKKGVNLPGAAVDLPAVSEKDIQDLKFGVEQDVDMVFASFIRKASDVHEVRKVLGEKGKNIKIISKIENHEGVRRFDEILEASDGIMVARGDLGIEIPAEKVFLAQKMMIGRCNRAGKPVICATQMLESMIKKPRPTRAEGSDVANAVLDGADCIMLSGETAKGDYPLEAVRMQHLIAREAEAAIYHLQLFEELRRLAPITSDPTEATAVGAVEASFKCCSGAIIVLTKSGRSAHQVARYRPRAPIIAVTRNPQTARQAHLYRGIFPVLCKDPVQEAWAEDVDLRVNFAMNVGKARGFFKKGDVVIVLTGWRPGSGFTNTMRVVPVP", "experiment": "qHTS Assay for Inhibitors of Human Muscle Pyruvate Kinase (AID 958)", "details": "purified human PKM enzyme activity", "procedure,_shortened": "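Purified human PKM2 (0.1 nM) with 0.5 mM PEP (Km) and 0.1 mM ADP in 50 mM imidazole pH 7.2, KCl, MgCl2, 1 h at room temperature; ATP formed read by coupled luciferase luminescence. Normalized to no-enzyme/110 uM thiadiazolimine inhibition; 0.3 nM enzyme column for activation.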"}, "[13]": {"target": "Cytochrome P450 3A4 (Homo sapiens) (UniProt P08684)", "experiment": "qHTS for inhibitors of CYP3A4 against the NCATS DSHEA and TCM libraries (AID 1919971);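 further: inhibition lowers luminescence from luciferin made by CYP3A4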", "details": "recombinant CYP3A4 enzyme activity, luminescence qHTS; series mostly up to 4.27 µM", "procedure,_shortened": "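Isoform-specific enzyme and substrate levels; enzyme-free wells as background. Reaction: 1x NADPH regenerating system, 30-45 min, room temperature, shielded from light; luminescent detection reagent added, 30 min.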"}, "[14]": {"target": "Cytochrome P450 1A2 (Homo sapiens) (UniProt P05177)", "sequence (P05177 whole entry, looked up)": "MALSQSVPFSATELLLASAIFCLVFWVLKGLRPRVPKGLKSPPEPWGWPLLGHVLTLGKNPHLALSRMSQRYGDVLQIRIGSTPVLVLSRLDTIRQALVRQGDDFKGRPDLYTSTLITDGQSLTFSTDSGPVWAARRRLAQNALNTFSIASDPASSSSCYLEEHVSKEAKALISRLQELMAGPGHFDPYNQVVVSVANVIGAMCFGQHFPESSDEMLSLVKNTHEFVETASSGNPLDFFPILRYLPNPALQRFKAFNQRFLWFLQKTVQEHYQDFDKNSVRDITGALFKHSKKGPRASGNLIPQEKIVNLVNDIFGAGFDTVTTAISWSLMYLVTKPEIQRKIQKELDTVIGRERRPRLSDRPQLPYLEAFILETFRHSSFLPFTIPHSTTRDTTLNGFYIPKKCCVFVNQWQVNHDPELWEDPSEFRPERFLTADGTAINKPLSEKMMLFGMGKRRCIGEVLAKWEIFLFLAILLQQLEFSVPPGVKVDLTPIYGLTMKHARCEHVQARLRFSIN", "experiment": "qHTS for inhibitors of CYPIA2 against the NCATS DSHEA and TCM libraries (AID 1919976)", "details": "recombinant CYP1A2 enzyme activity, luminescence; series mostly up to 4.62 µM", "procedure,_shortened": "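Furafylline served as the plate control. Compounds met CYP1A2 and pro-luciferin substrate 15 min before NADPH regeneration solution (1x) was added; after 30-45 min at RT, P450-Glo reagent was added for 30 min and luminescence was measured.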"}, "[15]": {"target": "Bile acid receptor (Homo sapiens) (UniProt Q96RI1)", "sequence (Q96RI1 whole entry, looked up)": "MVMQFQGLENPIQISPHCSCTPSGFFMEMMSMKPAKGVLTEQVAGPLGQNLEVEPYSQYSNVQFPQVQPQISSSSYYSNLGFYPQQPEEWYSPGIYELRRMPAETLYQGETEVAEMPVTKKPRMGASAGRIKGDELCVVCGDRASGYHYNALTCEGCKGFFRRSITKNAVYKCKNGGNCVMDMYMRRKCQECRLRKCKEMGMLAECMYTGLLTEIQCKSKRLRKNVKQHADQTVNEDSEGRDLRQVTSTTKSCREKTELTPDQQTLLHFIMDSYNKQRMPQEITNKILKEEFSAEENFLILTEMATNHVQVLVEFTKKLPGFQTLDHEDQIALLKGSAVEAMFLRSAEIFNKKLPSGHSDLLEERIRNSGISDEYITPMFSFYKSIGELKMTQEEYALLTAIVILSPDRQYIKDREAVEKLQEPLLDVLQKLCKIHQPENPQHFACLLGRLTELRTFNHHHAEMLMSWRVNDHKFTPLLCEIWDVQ", "experiment": "qHTS assay for small molecule antagonists of farnesoid X receptor signaling (AID 588526; calls by dose curve)", "details": "HEK293T FXR-UAS-bla, beta-lactamase ratio, antagonist mode; series mostly up to 76.7 µM", "procedure,_shortened": "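Antagonist mode: titrated compounds tested against chenodeoxycholic acid stimulation (normalized to 50 uM CDCA and DMSO) in GeneBLAzer HEK293T cells for 16 h. Beta-lactamase read by CCF4 fluorescence; IC50 from Hill fits.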"}, "[16]": {"target": "Glucocorticoid receptor (Homo sapiens) (UniProt P04150)", "sequence (P04150 whole entry, looked up)": "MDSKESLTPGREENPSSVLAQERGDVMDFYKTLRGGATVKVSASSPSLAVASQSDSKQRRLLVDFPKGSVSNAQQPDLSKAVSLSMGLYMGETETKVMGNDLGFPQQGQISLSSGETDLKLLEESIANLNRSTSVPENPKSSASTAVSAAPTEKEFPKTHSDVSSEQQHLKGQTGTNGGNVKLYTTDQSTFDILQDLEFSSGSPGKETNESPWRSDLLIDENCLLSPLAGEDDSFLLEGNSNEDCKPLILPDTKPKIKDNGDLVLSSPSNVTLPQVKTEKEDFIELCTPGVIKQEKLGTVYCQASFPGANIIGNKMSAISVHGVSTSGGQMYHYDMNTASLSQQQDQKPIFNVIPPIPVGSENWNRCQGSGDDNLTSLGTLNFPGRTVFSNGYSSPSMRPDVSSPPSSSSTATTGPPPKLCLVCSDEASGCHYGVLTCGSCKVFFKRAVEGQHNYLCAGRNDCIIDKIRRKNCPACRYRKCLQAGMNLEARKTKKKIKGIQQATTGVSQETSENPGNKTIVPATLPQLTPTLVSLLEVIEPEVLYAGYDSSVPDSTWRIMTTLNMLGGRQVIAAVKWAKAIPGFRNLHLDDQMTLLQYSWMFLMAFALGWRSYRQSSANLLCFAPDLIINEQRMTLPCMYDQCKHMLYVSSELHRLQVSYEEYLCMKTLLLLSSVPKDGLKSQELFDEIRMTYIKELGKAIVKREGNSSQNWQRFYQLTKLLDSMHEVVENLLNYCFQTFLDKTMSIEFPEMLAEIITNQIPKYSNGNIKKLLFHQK", "experiment": "qHTS assay for small molecule agonists of glucocorticoid receptor signaling (AID 588532; active means well fitted curve in the direction sought with a large enough effect in the signal ratio, with a control signal flat; the % refers to the signal ratio)", "details": "HeLa MMTV-bla, beta-lactamase ratio, agonist, 18 h; stronger effect = higher value; percent of dexamethasone control, DMSO zero", "procedure,_shortened": "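MMTV-bla HeLa beta-lactamase reporter cells in 1% charcoal/dextran FBS medium, compounds up to 92 uM for 18 h at 37 C, CCF4 readout; normalized to 0.1 uM dexamethasone (100%), EC50 and efficacy from Hill fits.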"}, "[17]": {"experiment": "qHTS assay for small molecule activators of the nuclear factor-kappa B (NF-kB) signaling pathway (AID 651749; active means well fitted activation curve with a large enough effect in the signal ratio; the % refers to the signal ratio)", "details": "NF-kB-bla ME-180 cells, beta-lactamase FRET ratio, 16 h; stronger effect = higher value", "procedure,_shortened": "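NF-kB-bla ME-180 cells, 2,000/well; 23 nL compound or DMSO pinned; 16 hr, 37C/5% CO2; beta-lactamase FRET read-out.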"}, "[18]": {"experiment": "qHTS assay for small molecule agonists of the antioxidant response element (ARE) signaling pathway measured by Nrf2-dependant transcriptional activity (AID 720636; active means well fitted curve in the direction sought with a large enough effect in the repeat runs; an effect the other way counts as inactive or inconclusive)", "details": "ARE-luc HepG2, Nrf2 luciferase reporter, 16 h; series mostly up to 92.4 µM", "procedure,_shortened": "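Cells: ARE-luc HepG2 with Nrf2-responsive luciferase. Medium contained 1% dialyzed FBS. Compound exposure lasted 16 hr at 37 C and 5% CO2, followed by ONE-Glo luciferase detection.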"}, "[19]": {"experiment": "qHTS assay for small molecule antagonists of peroxisome proliferator-activated receptor delta signaling (AID 588535; active means well fitted inhibition curve with a large enough effect in the signal ratio, with a control signal flat, not every such curve was filed as active; the % refers to the signal ratio)", "details": "HEK293T PPARd-UAS-bla, beta-lactamase FRET ratio, 18 h; 460 nm channel", "procedure,_shortened": "(§1)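 Beta-lactamase reporter read-out (405 nm excitation, 460/530 nm emission) after CCF4 loading for 2 hrs at RT. HEK293T PPAR-delta-UAS-bla cells, 2% charcoal/dextran FBS, compounds for 18 hrs at 37 C. Hill fit gave IC50 and efficacy.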"}, "[20]": {"target": "Peroxisome proliferator-activated receptor delta (Homo sapiens) (UniProt Q03181)", "sequence (Q03181 whole entry, looked up)": "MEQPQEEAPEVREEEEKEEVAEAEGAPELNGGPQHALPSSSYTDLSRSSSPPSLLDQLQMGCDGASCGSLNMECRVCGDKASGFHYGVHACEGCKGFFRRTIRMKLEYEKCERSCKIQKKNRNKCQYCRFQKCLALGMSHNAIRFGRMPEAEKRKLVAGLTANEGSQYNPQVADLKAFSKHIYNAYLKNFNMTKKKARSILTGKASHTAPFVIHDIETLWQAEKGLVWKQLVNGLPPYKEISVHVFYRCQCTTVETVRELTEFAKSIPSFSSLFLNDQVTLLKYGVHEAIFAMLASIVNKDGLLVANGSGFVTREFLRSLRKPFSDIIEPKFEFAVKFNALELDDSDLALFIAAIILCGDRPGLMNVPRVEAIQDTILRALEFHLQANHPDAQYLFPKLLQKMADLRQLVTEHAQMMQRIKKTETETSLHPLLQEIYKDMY", "experiment": "qHTS assay for small molecule antagonists of peroxisome proliferator-activated receptor delta signaling (AID 588535)", "details": "HEK293T PPARd-UAS-bla, beta-lactamase FRET ratio, 18 h; series mostly up to 76.7 µM", "procedure,_shortened": "as §1"}}, "note": "Several values for one entry are separate records, joined by “and”; a condition that tells them apart may be missing. Equal values may be shown once. Inconclusive results are not listed. Where a call stands in place of a potency, no number is given. Activity calls are given as the source filed them. Unless noted, the call rests on the fitted dose curve; in most records, active means well fitted curve in the direction sought with a large enough effect; inconclusive means small, poorly fitted or top-dose-only effect, or another doubt; inactive means no such curve, though single readings can be large; an effect the other way counts as inactive or inconclusive."}
{"smiles": "C[C@@H](C(=O)O)c1ccc(-c2ccccc2)c(F)c1", "values": [{"measurement": "outcome", "setting": "[1]", "value": "inactive"}, {"measurement": "Potency", "setting": "[2]", "value": "inactive"}]}
{"smiles": "CN[C@@H]1[C@H](O)[C@H](O[C@@H]2[C@H](O)[C@@H](O[C@H]3O[C@H]([C@@H](C)NC)CC[C@H]3N)[C@@H](N)C[C@H]2N)OC[C@]1(C)O", "values": [{"measurement": "growth, % of control", "setting": "[3]", "value": 107, "unit": "%"}]}
{"smiles": "C[N+](C)(C)CCC(=O)c1cccc2ccccc12", "values": [{"measurement": "Potency", "setting": "[4]", "value": "inactive"}, {"measurement": "Potency", "setting": "[5]", "value": "inactive"}, {"measurement": "Potency", "setting": "[6]", "value": "inactive"}, {"measurement": "Potency", "setting": "[7]", "value": "inactive"}, {"measurement": "Potency", "setting": "[8]", "value": "inactive"}, {"measurement": "Potency", "setting": "[9]", "value": "1.78 µM (active)"}, {"measurement": "Potency", "setting": "[10]", "value": "10 µM (active)"}, {"measurement": "Potency", "setting": "[11]", "value": "inactive"}]}
{"smiles": "Cc1cccc(/C=C\\c2ccccc2)n1", "values": [{"measurement": "Potency", "setting": "[12]", "value": "15.8 µM (active)"}]}
{"smiles": "CC/C=C\\C/C=C\\C/C=C\\C/C=C\\C/C=C\\CCCCCC(=O)O", "values": [{"measurement": "outcome", "setting": "[13]", "value": "inactive"}, {"measurement": "outcome", "setting": "[14]", "value": "inactive"}]}
{"smiles": "CC(=O)[C@H]1[C@H](C#N)C[C@H]2[C@@H]3CC=C4C[C@@H](O)CC[C@]4(C)[C@H]3CC[C@@]21C", "values": [{"measurement": "outcome", "setting": "[15]", "value": "inactive"}, {"measurement": "activation", "setting": "[16]", "value": "-8.47% (inactive) and 3.7% (inactive)"}, {"measurement": "activation", "setting": "[17]", "value": "-1.18% (inactive) and -2.42% (inactive)"}, {"measurement": "outcome", "setting": "[18]", "value": "inactive"}]}
{"smiles": "CC(C)=CCC/C(C)=C/CC/C(C)=C/CO", "values": [{"measurement": "max response", "setting": "[19]", "value": -3.54, "unit": "%"}, {"measurement": "outcome", "setting": "[20]", "value": "inactive"}]}
